Screening results as filed in PubChem BioAssay.
Tau fluor cs: Counterscreen qHTS for Inhibitors of Tau Fibril Formation, Fluorescence Polarization; tau K18 P301L Alexa594 fluorescence, heparin fibrillization; Potency, µM (series often up to 57.7 µM), inactives show at the top dose activity change, negative = decrease; actives 0.93% (n = 280,000); note: potency is the fitted concentration of half-maximal effect; nearly all actives have a fitted effect of over 55% in size
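Human tau K18 P301L (15 uM unlabeled, 0.24 uM Alexa 594-labeled) in 100 mM sodium acetate pH 7 with 20 uM heparin, 6 hr at 37 C. ThT 30 uM added, 1 hr ambient; Alexa 594 FP and total fluorescence read at 555/632 nm.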
Coupling enz: qHTS Assay for Inhibitors of Fructose-1,6-bisphosphate Aldolase from Giardia Lamblia: Coupling assay counterscreen | coupling enzyme system counterscreen, AmpLite Red fluorescence | activity change, negative = inhibition, % at 58.2 µM, hits read low | actives 0.67% (n = 290,000) | AID 2472, 2010; in the data active = activity change below about -30%
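Counterscreen of the coupled detection system alone, without aldolase: glyceraldehyde-3-phosphate coupling enzymes plus AmpLite Red readout. Compounds at 57.5 uM final, 10 min RT preincubation, 20 min RT reaction, fluorescence 525/598 nm.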
Tau ThT inhib: qHTS for Inhibitors of Tau Fibril Formation, Thioflavin T Binding. Microtubule-associated protein tau (Homo sapiens), P10636. recombinant tau K18 P301L (four-repeat tau fragment), heparin-induced fibrillization, ThT fluorescence. Potency, µM (series often up to 57.4 µM), for inactives: at the top dose activity, negative = inhibition, actives largely listed as inhibitors. actives 2.1% (n = 270,000). AID 1460, 2008; note: potency is the fitted concentration of half-maximal effect; nearly all actives have a fitted effect of over 55% in size
Target sequence (P10636 561-689 P618L limits assumed): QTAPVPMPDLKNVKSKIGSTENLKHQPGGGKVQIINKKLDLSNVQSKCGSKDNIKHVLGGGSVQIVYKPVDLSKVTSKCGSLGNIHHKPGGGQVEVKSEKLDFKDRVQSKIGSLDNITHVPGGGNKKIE
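Recombinant human tau K18 fragment […] carrying P301L, 15 uM unlabeled plus 0.24 uM Alexa 594-labeled, was fibrillized with 20 uM heparin in 100 mM sodium acetate pH 7 for 6 hr at 37 C; 30 uM ThT fluorescence read after 1 hr.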
Tau FP inhib: qHTS for Inhibitors of Tau Fibril Formation, Fluorescence Polarization; Microtubule-associated protein tau (Homo sapiens), P10636; K18 P301L tau heparin fibrillization, Alexa594 FP, 6 h; Potency, µM (series often up to 57.7 µM), for inactives: at the highest dose activity, negative = inhibition, hits mostly inhibitors; actives 0.39% (n = 280,000); note: potency is the fitted concentration of half-maximal effect; nearly all actives have a fitted effect of over 55% in size
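Steps: dispense K18 P301L tau (15 uM plus 0.24 uM Alexa 594 tracer, final) in pH 7 sodium acetate; add compound; add heparin (20 uM final); incubate 6 hr, 37 C; add ThT (30 uM final); after 1 hr ambient, read FP.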
USP1-UAF1 inh: Inhibitors of USP1/UAF1: Primary Screen; recombinant USP1/UAF1, Ub-Rhodamine cleavage fluorescence; Potency, µM (doses to about 57.1 µM), for the others: at the highest dose activity change, negative = inhibition, most hits filed as inhibitors; actives 0.23% (n = 390,000); AID 743255, 2014; note: potency is the fitted concentration of half-maximal effect; nearly all actives have a fitted effect of over 60% in size
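USP1/UAF1 complex (1 nM) preincubated 15 min at room temperature with compound, then Ub-Rho substrate (150 nM final) added. Kinetic fluorescence at 480/540 nm over 6 reads at 60 s intervals; 50 mM HEPES pH 7.8, 0.5 mM EDTA, 0.1 mg/ml BSA, 1 mM TCEP, 0.01% Tween-20.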
An asterisk follows results filed as active; ? = inconclusive; . = not tested or not shown; [ ] = another dose, or the depositor's remark. The list is not random: actives were taken first. Their share in the collection is about 2.3%. Unless noted, calls come from the whole dose curve; as a rule, active = well fitted curve in the direction sought with a large enough effect; inconclusive = small, poorly fitted or top-dose-only effect, or another doubt; inactive = no such curve, though single readings can be large; an effect the other way counts as inactive or inconclusive. % is set by controls: 0 for no effect and ±100 for the full control effect.

SMILES	Tau fluor cs	Coupling enz	Tau ThT inhib	Tau FP inhib	USP1-UAF1 inh
COc1cccc(C(C(=O)NC2CCCCC2)N(C(=O)CNC(=O)c2ccco2)c2cccnc2)c1 (stereo not drawn)	.	-1	.	.	-13%
COc1cccc(NC(=O)CN2CCCN(S(=O)(=O)c3ccc(Br)cc3)CC2)c1	-28%	.	-10%	-4%	?
CCOC(=O)C1=C(c2ccccc2)N=c2s/c(=C\c3ccc(O)cc3)c(=O)n2C1c1cccs1 (stereo not drawn)	8.9µM*[quencher]	-2	?	32µM*	28µM*
C=C(C)C(=O)c1cccs1	-8%	3	-3%	-3%	.
O=C(/C=C/c1ccccc1)/C=C/c1ccccc1	-20%	-1	7.9µM*	?	-16%
Oc1ccc(N=Cc2cc(Br)c(N3CCOCC3)o2)cc1	?	-28	3.2µM*	?	?
O=C1c2cc(CO)cc(O)c2C(=O)c2c(O[C@@H]3OC(CO)[C@@H](O)[C@@H](O)[C@@H]3O)cccc21 (stereo partly drawn)	.	.	.	.	-2%
CSC1=NSC2=NC(=O)/C(=C/c3coc4ccc(O)cc4c3=O)C(=N)N12	?	-1	22µM*	-5%	22µM*
CCCCN(CCCC)C1=C(C(=O)c2ccccc2)N(C)S(=O)(=O)c2ccccc21	-4%	.	-3%	-6%	-13%
CCOc1ccc(CNC(=O)C2CCN(C(=O)N3CC(CC)Oc4ccc(C)cc43)CC2)cc1OC (stereo not drawn)	-8%	.	-12%	5%	6%
O=S(=O)(Nc1ccc(Br)cc1)c1ccc2nc(-c3ccccc3)[nH]c2c1	?	.	16%	16µM*	-18%
O=C(Nc1ccc2c(c1)OCO2)c1ccc(N2CCCC2)c([N+](=O)[O-])c1	?	-4	13µM*	17%	-9%
O=C(O)c1cc(O)c2c(c1)[C@H]([C@H]1c3cc(C(=O)O)cc(O)c3C(=O)c3c(O[C@@H]4O[C@H](CO)[C@@H](O)[C@H](O)[C@H]4O)cccc31)c1cccc(OC3O[C@H](CO)[C@@H](O)[C@H](O)[C@H]3O)c1C2=O (stereo partly drawn)	.	.	.	.	7.1µM*
CCOC(=O)c1c(C)[nH]c(CCC(=O)NCc2cccc(OC)c2)c1C	-4%	.	-4%	-2%	-21%
NC(N)=Nc1ccc(Cl)cc1	-6%	-1	-3%	-4%	.
Cc1[nH]nc2c1C(c1ccc(F)cc1)C(C#N)=C(N)O2 (stereo not drawn)	-2%	5	2%	-1%	-8%
Cc1noc2ncnc(N3CCCC(C(=O)Nc4cc(F)ccc4F)C3)c12 (stereo not drawn)	-3%	.	1%	-8%	-12%
COCCCNC(=S)Nc1cccc2ncccc12	-3%	-33*	-10%	-5%	-10%
NNc1nc2c(F)cccc2s1	18µM*[quencher]	2	16µM*	?	-18%
Cc1ccc(C)c(NC(=O)Cn2ncc3c(C)n(Cc4ccc(F)cc4)c(C)c3c2=O)c1	3%	.	-10%	2%	-21%
CN(C)C(=O)c1ccc(-c2ccc3ncnc(N4CCC(C(=O)O)CC4)c3c2)cc1	.	-3	.	.	.
Cc1ccc(CN(C(=O)COc2ccc([N+](=O)[O-])cc2)c2ccccn2)cc1	-28%	.	-13%	1%	-11%
CC(=O)n1c2ccccc2c2nc3ccccc3nc21	.	7	.	.	-12%
CN1CCN(c2ccc(NC(=O)c3cccc(OCc4ccccc4)c3)cc2)CC1	14µM*[quencher]	-1	?	?	-20%
CC(C)c1cc(C(=O)OCC(=O)NC2CCS(=O)(=O)C2)c(O)c(C(C)C)c1 (stereo not drawn)	.	.	.	.	-18%
SMILES	Tau fluor cs	Coupling enz	Tau ThT inhib	Tau FP inhib	USP1-UAF1 inh
CN(C)c1ccc(N=Cc2nc(-c3ccccc3)oc2OC(=O)c2cccc(Br)c2)cc1	-27%	-2	10µM*	?	-18%
O=C(CN1CCN(S(=O)(=O)c2cc(Cl)ccc2Cl)CC1)Nc1cccc(F)c1	-25%	.	-2%	-2%	?
O=C(CSc1ncccc1C(=O)Oc1ccccc1Cl)Nc1ccc(C(F)(F)F)cc1Cl	-6%	.	4%	-5%	17%
COC(=O)CCSc1cc(NCCOC(C)=O)c([N+](=O)[O-])c2nonc12	?	-5	11µM*	-10%	-15%
CC1=C(c2ccc(C(C)C)cc2)S(=O)(=O)NC1=NCc1ccc(Cl)cc1	6%	.	-3%	-10%	18%
CCCCOn1c(C)c(C(=O)OCC)c2c3nonc3ccc21	.	.	.	.	-10%
COc1cccc2c1C(=N)c1c(O)c3c(c(O)c1C2=O)CC(O)(C(C)=O)CC3OC1CC(N)C(O)C(C)O1 (stereo not drawn)	.	.	.	.	-26%
CCN1CCN(c2ccc(S(=O)(=O)N3CCOCC3)cc2NC(=O)C(C)Oc2ccc(F)cc2)CC1 (stereo not drawn)	.	.	.	.	-17%
Cc1ccccc1Nc1c(-c2c[nH]c3ccccc23)nc2ccccn12	?	.	-13%	4%	-5%
CCN(CC)c1ccc(/C=N/NC(=O)c2cc3ccccc3[nH]2)cc1	.	0	.	.	-18%
CCOC(=O)C1=C(C)N(c2ccccc2)C(=O)/C1=C\c1ccc(O)c(OC)c1	25µM*[quencher]	3	.	35µM*	-11%
CCOC(=O)c1cnc(-c2cccc(OC)c2)[nH]c1=O	2%	-33*	-4%	9%	0%
OC[C@@H]1[C@@H](c2ccccc2)C(c2cccc(Cl)c2)=NN1c1ccccc1	18µM*[quencher]	-4	?	?	-16%
NC(=O)C1CCN(c2nc3ccccc3nc2NS(=O)(=O)c2ccc(Br)cc2)CC1	.	.	.	.	4%
Cc1[nH]c2ccccc2c1/C=N/Nc1ccc([N+](=O)[O-])cc1	-1%	-1	0%	4%	-16%
CCOC(=O)N1CCN(S(=O)(=O)N2CCCC(C(=O)NCc3cc(Br)ccc3OC)C2)CC1 (stereo not drawn)	-14%	.	5%	3%	-5%
COc1ccc(-c2cc(C(=O)OCC(=O)Nc3ccc4c(c3)OCO4)c3ccccc3n2)cc1	8.9µM*[quencher]	-4	?	-13%	-22%
COc1cccc(C(=O)CN2CCN(S(=O)(=O)c3ccc(Cl)cc3)CC2)c1	-9%	.	-5%	-3%	-14%
O=c1oc2ccccc2cc1-c1csc(NN=C2CCCCC2)n1	25µM*[quencher]	0	?	-9%	-17%
COc1ccc(-c2cc(C(F)(F)F)nc(SCC(=O)N3CCCCC3)n2)cc1	-2%	.	4%	-9%	-22%
O=C(NNc1ccccc1[N+](=O)[O-])Nc1ccc(Cl)c(Cl)c1	16µM*[quencher]	1	16µM*	?	-24%
N#CC1=C(N)SC(N)=C(C#N)C1c1ccnc2ccccc12	-25%	-26	28µM*	?	?
CCN(Cc1ccncc1)Cc1c(O)ccc2ccccc12	?	-33*	?	-14%	-10%
Cc1nn(-c2ccccc2)c2c1C1(C(=O)N(C(C)C)c3ccccc31)C(C#N)=C(N)O2 (stereo not drawn)	?	-55*	25µM*	?	-11%
